Sampled rows, rich in hits. Any-hit rate of the full collection: about 6.8%.
T cruzi growth: T. cruzi proliferation inhibition. T. cruzi beta-gal in NIH3T3, GalScreen luminescence, 90 h. AID 624255. 77,000 compounds, 5.9% hits. inhibition, % at 8.34 µM;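 active = mean inhibition above about 93%, with at least 55% of replicates each passing it, limit read from the data, passing the limit was not always enough; inconclusive = only one of those two conditions holds; inactive = neither condition holds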
Pf Dd2 inh: inhibitors of Plasmodium falciparum Dd2 growth. P. falciparum Dd2 growth, SYBR Green, 72 h; active compounds read low. activity change, % at 10 µM. 94,000 compounds, 2.3% hits. AID 1159554; in the data active = activity change below about -80%; inconclusive = no clear call, values can overlap the other calls
C diff HTS: inhibitors of Clostridium difficile growth. Clostridium difficile clinical isolate growth, OD600, 24 h; active compounds read low. growth activity, negative = inhibition, % at 16 µg/mL (by protocol). 86,000 compounds, 0.25% hits. AID 1259249;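 active = mean growth activity at or below -80% and every replicate also at or below -80%; inconclusive = mean at or below -80% but some replicate above -80%; inactive = mean growth activity above -80%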;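 note: 0% = DMSO wells and -100% = levofloxacin 16 µg/mL wells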
Active calls of the source: *; u = inconclusive; x = not tested or not shown.

SMILES	T cruzi growth	Pf Dd2 inh	C diff HTS
CCC(=O)N(C)C[C@@H]1Oc2cc(-c3ccccc3F)ccc2S(=O)(=O)N([C@@H](C)CO)C[C@H]1C	-55	21	-2
C[C@@H]1CCCCO[C@@H](CN(C)Cc2ccc3c(c2)OCO3)[C@@H](C)CN([C@H](C)CO)C(=O)c2cc(NC(=O)CCCCCC(=O)Nc3ccccc3N)ccc2O1	x	-85*	-2
COc1ccc2c3c(n(C)c2c1)[C@@H](CO)N(C(=O)c1ccc(F)cc1)CC31CN(C(=O)Nc2ccc(F)cc2)C1	x	-89*	3
CO[C@H]1CN(C)C(=O)c2ccc(NC(=O)Cc3ccccc3)cc2OC[C@H](C)N(CC2CC2)C[C@H]1C	22	-22	x
COc1ccc(-c2cnc3c(c2)C(=O)N([C@H](C)CO)C[C@@H](C)[C@@H](CN(C)S(=O)(=O)c2ccc(OC)cc2)O3)cc1	69	-21	x
C[C@@H]1CN([C@H](C)CO)C(=O)c2cc(NC(=O)C3CCCCC3)ccc2O[C@@H](C)CCCCO[C@@H]1CN(C)Cc1ccc(C(=O)O)cc1	-7	3	-6
CNC[C@H]1Oc2ccc(NC(=O)C3CCCCC3)cc2CC(=O)N([C@@H](C)CO)C[C@H]1C	31	8	-1
C[C@@H]1CN([C@H](C)CO)C(=O)c2ccccc2-c2ccccc2CO[C@@H]1CN(C)Cc1ccccc1C(F)(F)F	x	-93*	25
Cc1ccc(-c2ccc3c(c2)O[C@@H](CN(C)C(=O)C2CCC2)[C@H](C)CN([C@H](C)CO)S3(=O)=O)cc1	52	-60	-5
N#C[C@@H]1[C@@H](c2ccc(C#Cc3ccccc3F)cc2)[C@H](CO)N1C(=O)C1CCOCC1	69	-22	0
C[C@H](CO)N1C[C@H](C)[C@@H](CN(C)C(=O)Nc2cccc(C(F)(F)F)c2)OCc2ccccc2-c2c(n(C)c3ccccc23)C1=O	x	-86*	23
COc1ccc2c3c(n(C)c2c1)[C@@H](CO)N(S(C)(=O)=O)CC31CCN(C(=O)CN(C)C)CC1	x	-89*	-2
CN1c2ccc(-c3cccc(C#N)c3)cc2[C@@H]2[C@@H](CCN2S(=O)(=O)c2ccccc2F)[C@H]1CO	46	-57	5
Cc1noc(C)c1NC(=O)N(C)C[C@@H]1OCCCC[C@H](C)Oc2ccc(NC(=O)CCC(F)(F)F)cc2C(=O)N([C@H](C)CO)C[C@@H]1C	40	5	-7
N#Cc1cccc(-c2ccc3c(c2)[C@@H]2[C@@H](CCN2S(=O)(=O)c2ccccc2)[C@H](CO)N3)c1	83	4	-3
Cc1ccc(S(=O)(=O)N(C)C[C@@H]2Oc3ccc(NC(=O)CCCCCC(=O)Nc4ccccc4N)cc3CC(=O)N([C@H](C)CO)C[C@@H]2C)cc1	49	-87*	-2
O=C(Nc1cccc(F)c1)N1CC(=O)N2[C@H](CO)[C@@H](c3ccc(-c4ccccc4F)cc3)[C@@H]2C1	x	-24	-4
C[C@H](CO)N1C[C@H](C)[C@@H](CN(C)C(=O)Nc2ccccc2)Oc2c(NS(C)(=O)=O)cccc2C1=O	-5	14	-2
C[C@@H]1CCCCO[C@H](CN(C)C(=O)Nc2ccc3c(c2)OCO3)[C@H](C)CN([C@H](C)CO)C(=O)c2cc(NC(=O)NC3CCCCC3)ccc2O1	63	-82*	-10
C[C@H]1CCCCO[C@@H](CN(C)Cc2ccc3c(c2)OCO3)[C@@H](C)CN([C@@H](C)CO)C(=O)c2cc(NC(=O)Nc3ccccc3)ccc2O1	94	-82*	12
C[C@@H]1CN([C@H](C)CO)C(=O)c2cc(NS(C)(=O)=O)ccc2O[C@@H]1CN(C)Cc1ccc(C(=O)O)cc1	-145	39	x
CO[C@@H]1CN(C)C(=O)c2ccc(NC(=O)C3CCC3)cc2OC[C@@H](C)N(CC2CCCCC2)C[C@H]1C	x	-83*	-9
C[C@H](CO)N1C[C@H](C)[C@H](CN(C)C(=O)C2CCOCC2)Oc2ncc(C3=CCCCC3)cc2C1=O	53	0	-5
C[C@@H]1CN([C@@H](C)CO)C(=O)c2cc(NS(=O)(=O)c3cn(C)cn3)ccc2O[C@@H](C)CCCCO[C@@H]1CN(C)C(=O)c1ccccc1	3	3	x
COc1ccc(NC(=O)N(C)C[C@@H]2Oc3cc(-c4ccncc4)ccc3S(=O)(=O)N([C@H](C)CO)C[C@H]2C)cc1	72	4	0
SMILES	T cruzi growth	Pf Dd2 inh	C diff HTS
COc1ccc(NC(=O)Nc2ccc3c(c2)C(=O)N([C@H](C)CO)C[C@H](C)[C@@H](CN(C)S(=O)(=O)c2ccc(F)cc2)OCCCC[C@@H](C)O3)cc1	-50	-27	-3
CN1C(=O)c2cc(NC(=O)Nc3cccc(Cl)c3)ccc2OC[C@@H]2O[C@@H](CC(=O)NCCc3ccncc3)CC[C@H]21	7	-14	2
O=C(c1ccccc1F)N1C[C@H]2[C@@H](c3ccccc31)[C@H](CO)N2C(=O)Nc1ccccc1	16	0	-2
CCCC#Cc1ccc2c(c1)[C@H]1[C@H](CCN1Cc1ccccc1F)[C@@H](CO)N2	x	-83*	14
CCCNC(=O)N1CC2(CN(C(=O)C3CC3)C2)c2c([nH]c3cc(OC)ccc23)[C@@H]1CO	x	40	0
C[C@H](CO)N1C[C@H](C)[C@@H](CN(C)C(=O)Nc2ccnc(N3CCOCC3)c2)OCc2cn(nn2)CCCC1=O	27	-3	5
O=C(NCC1CC1)[C@@H]1[C@@H](CO)[C@@H]2Cn3c(ccc(-c4ccccc4F)c3=O)[C@H]1N2Cc1cccnc1	-134	x	1
COc1ccc(-c2ccc([C@H]3[C@@H](CO)N(C(=O)C4CC4)[C@H]3C#N)cc2)cc1	43	60	6
O=C(C[C@H]1CC[C@H]2[C@@H](COC[C@H](O)CN2C(=O)Nc2ccc(F)cc2)O1)NC1CCC1	x	14	4
C[C@@H]1CN([C@@H](C)CO)C(=O)c2cc(NS(=O)(=O)c3ccc(Cl)cc3)ccc2O[C@@H](C)CCCCO[C@H]1CN(C)C(=O)CCC(F)(F)F	42	-5	-20
C[C@H]1CN([C@@H](C)CO)C(=O)c2c(c3ccccc3n2C)-c2ccccc2CO[C@@H]1CN(C)Cc1ccccc1C(F)(F)F	x	-85*	18
COc1ccc2c3c(n(C)c2c1)[C@@H](CO)N(C(=O)Nc1ccc(F)cc1)CC31CN(Cc2ccccc2F)C1	x	-88*	-21
C[C@H]1CN([C@@H](C)CO)C(=O)Cc2cc(N(C)C)ccc2O[C@H]1CN(C)S(=O)(=O)c1cccs1	-5	-2	-2
C[C@H]1CN([C@@H](C)CO)C(=O)c2cccc(NC(=O)c3cnccn3)c2O[C@H]1CN(C)Cc1ccc(C(=O)Nc2ccccc2N)cc1	x	-30	10

Screening results (PubChem BioAssay)
